# Screening results: PubChem, National Center for Advancing Translational Sciences (NCATS)
# KB-3-1 cytotox = qHTS assay for MDR1-selective chemotherapeutics: Primary screen using the parental adenocarcinoma cell KB-3-1; KB-3-1 viability, CellTiter-Glo ATP luminescence, 72 h; AID 1347075, 2019; Potency, µM (series often up to 46.1 µM), most hits filed as cytotoxic; actives 1.4% (n = 400,000); also: nearly all actives have a fitted effect of over 60% in size
#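 Multi-concentration cytotoxicity screen in KB-3-1 cells grown in DMEM lacking phenol red with 10% FBS. After 72 h at 37 °C with compound, ATP-dependent luminescence was recorded.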
# HT1080NT lethal = qHTS for induction of synthetic lethality in tumor cells producing 2HG: qHTS for the HT-1080-NT fibrosarcoma cell line. HT-1080-NT fibrosarcoma viability, CellTiter-Glo ATP luminescence, 48 h. Potency, µM (doses to about 46.1 µM), without a hit: at the top dose activity, negative = less viability, most hits filed as cytotoxic. actives 1.6% (n = 360,000). AID 686970, 2013;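 also: NT is the 2HG producing partner of a matched IDH1 knockdown line; 0% = DMSO-treated cells and -100% = media-only wells without cells; nearly all actives have a fitted effect of over 55% in size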
#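 HT-1080-NT fibrosarcoma cells (2HG-overproducing), 750 cells/well in RPMI with 5% FBS, dosed after 2 h and incubated 48 h at 37C. CellTiter-Glo luminescence normalized to DMSO and no-cell wells; concentration-response curves fitted and classed.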
# HT1080 IDH1KD tx = qHTS for induction of synthetic lethality in tumor cells producing 2HG: qHTS for the HT-1080-IDH1KD cell line. actives 2% (n = 360,000). Potency, µM (titrated, usually from 46.1 µM), for inactives: top-dose activity, negative = toxicity, actives largely listed as cytotoxic. HT-1080 IDH1 knockdown viability, ATP luminescence, 48 h;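 also: 0% = DMSO wells and -100% = cell-free medium wells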
#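 Using the IDH1-knockdown HT-1080 line run in the same batch and compound series as the NT line, viability after 48 h at 37 °C was determined by CellTiter-Glo luminescence and expressed as % activity.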
# KB-V1 MDR tox = qHTS assay for MDR1-selective chemotherapeutics: Primary screen using the drug-selected MDR subline cells KB-V1; KB-V1 MDR cells viability, CellTiter-Glo, 72 h; Potency, µM (highest dose often 46.1 µM), hits mostly cytotoxic; actives 3.4% (n = 400,000); also: nearly all actives have a fitted effect of over 60% in size
#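 Luminescent ATP read-out (CellTiter-Glo, 10 min) measures survival of drug-selected KB-V1 MDR cells after 72 h, 37 degrees C compound exposure. Medium: phenol-red-free DMEM, 10% FBS. Values from fitted concentration-response curves.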
# DT40 TDP1 CPT = qHTS for Inhibitors of human tyrosyl-DNA phosphodiesterase 1 (TDP1): qHTS in cells in presence of CPT; AID 686979, 2013; Potency, µM (top dose mostly 46.2 µM), for inactives: top-dose activity change, negative = growth inhibition, usual class: inhibitors; actives 12% (n = 420,000); chicken DT40 Tdp1-/-;hTDP1 cells + 20 nM CPT, ATP luminescence, 48 h; also: nearly all actives have a fitted effect of over 55% in size
#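 Cell growth measured by CellTiter-Glo luminescence after a minimum 48 h, 37 C compound exposure with 20 nM CPT in Tdp1-knockout DT40 cells stably expressing hTDP1, seeded 400/well; qHTS titration format.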
# DT40 TDP1 no CPT = qHTS for Inhibitors of human tyrosyl-DNA phosphodiesterase 1 (TDP1): qHTS in cells in absence of CPT; actives 15% (n = 420,000); Potency, µM (doses to about 46.2 µM), inactives show at the top dose activity change, negative = growth inhibition, actives largely listed as inhibitors; AID 686978, 2013; DT40 Tdp1-/- hTDP1 cells, no CPT, ATP luminescence, 48 h; also: nearly all actives have a fitted effect of over 55% in size
#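 Growth of hTDP1-complemented DT40 Tdp1-knockout cells is measured by ATP luminescence after at least 48 hr compound exposure at 37 °C, with DMSO substituting for the 20 nM CPT used in the parallel screen.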
# * marks the source's active call; other numbers are inactive results; i = inactive; ? = inconclusive; · = not tested or not shown; [ ] = another dose, or the depositor's remark. A selection: hits, their analogues and other compounds. The true share with any hit is near 19%. Calls follow the shape of the dose curve; as a rule, active = well fitted curve in the direction sought with a large enough effect; inconclusive = small, poorly fitted or top-dose-only effect, or another doubt; inactive = no such curve, though single readings can be large; an effect the other way counts as inactive or inconclusive. Unless noted, % is scaled to controls: 0 for no effect and ±100 for the full control effect; potency is read from the fitted curve at half-maximal effect.
SMILES,KB-3-1 cytotox,HT1080NT lethal,HT1080 IDH1KD tx,KB-V1 MDR tox,DT40 TDP1 CPT,DT40 TDP1 no CPT
c1ccc(NNC2=NCCCCC2)cc1,?,?,4.1µM*,i,-17%,-41%
COc1ccc(NC(=O)C2CCN(C(=O)c3ccc(OC)cc3)CC2)cc1,i,6%,11%,i,15µM*,?
Fc1ccc(-c2nc3ccc(Cl)cn3c2Cc2cccc(Cl)c2)cc1,i,?,?,i,-3%,?
Oc1[nH]c2ccccc2c1N=Nc1nc(Nc2ccccc2)nc(N2CCOCC2)n1,i,3%,2%,?,-105%,1.8µM*
COc1cc(S(=O)(=O)Nc2ccc(C)cc2)ccc1N=Cc1c(C)c(C#N)c(=O)n(C)c1O,?,12%,4%,i,?,13µM*
COc1ccc(C(=O)C2CCCN(Cc3cccn3-c3nccs3)C2)cc1F (stereo not drawn),?,?,?,i,23µM*,21µM*
O=C(O)c1cc2n(n1)C(C(F)(F)F)CC(c1ccco1)N2 (stereo not drawn),i,8%,7%,i,6%,1%
CCN(CC)CCCNC(=O)c1sc2ncn(CC(=O)Nc3ccc(C)c(Cl)c3)c(=O)c2c1C,i,-15%,-25%,i,?,?
C(=C\c1ccccc1)/CN1CCN(C(c2nnnn2-c2ccc3c(c2)OCCO3)C2CC2)CC1 (stereo not drawn),i,-29%,?,i,23µM*,15µM*
N#C/C(=C/c1cccn1-c1cccc(C(=O)O)c1)c1ccc(F)cc1,i,0%,0%,i,5%,24%
O=C(COc1ccccc1O)NNc1ccccc1,?,2.3µM*,3.3µM*,?,21%,5%
CCn1nc(-c2ccccc2C)nc2c(=O)n(C)c(=O)nc1-2,?,·,·,?,1µM*,1µM*
CCCCCN1C(C(=O)c2ccccc2)=C(NC(=O)c2ccccc2Cl)c2ccccc2S1(=O)=O,?,·,·,i,?,8.2µM*
COC(=O)C1(C)CCc2cc(OC)ccc2C1=O (stereo not drawn),i,9%,11%,i,1%,-20%
CCC(NC(=O)C1C2C=CC(C2)C1C(=O)O)c1ccc(C)cc1 (stereo not drawn),i,2%,-11%,i,1%,-6%
Cc1ccc(C23CC4CC(CC(C(=O)NC(C)C)(C4)C2)C3)cc1,i,-4%,-1%,?,?,26µM*
COCc1cccc(N2C(=O)CC(C3C=C(C)C4C(=O)N(c5cccc(COC)c5)C(=O)C4C3)C2=O)c1 (stereo not drawn),i,1%,2%,i,1%,-21%
Cc1ccc(Cn2nnc3c(=O)n(Cc4cccc(C)c4)cnc32)cc1,i,10%,-1%,?,-9%,?
CCOc1cccc(C(=O)NC(=S)Nc2cccnc2)c1,i,4%,17%,?,0%,?
Cc1cc(O)c(-c2cc(C(=O)Nc3ccc(S(=O)(=O)N4CCOCC4)cc3)[nH]n2)cc1C,?,14µM*,10µM*,?,?,18µM*
CCOC(=O)NC1(Nc2cccc(Cl)c2)Oc2ccccc2O1,?,-9%,-22%,?,?,23µM*
O=[N+]([O-])c1ccc(NC(=S)NCc2ccncc2)cc1,i,-21%,-6%,?,-20%,?
COc1cccc(NC(=O)c2ccc(NCCCN3CC(C)CC(C)C3)c([N+](=O)[O-])c2)c1 (stereo not drawn),i,?,?,i,0%,?
C[C@H](NC(=O)c1[nH]cnc1C(=O)Nc1ccc(CNC(=O)OC(C)(C)C)cc1)C(=O)OCc1ccccc1,?,?,?,?,?,18µM*
CCOC(=O)c1cc2c(=O)n3ccccc3nc2n(CCCOC)c1=NC(=O)c1cc2ccccc2o1,i,·,·,i,23µM*,18µM*
SMILES,KB-3-1 cytotox,HT1080NT lethal,HT1080 IDH1KD tx,KB-V1 MDR tox,DT40 TDP1 CPT,DT40 TDP1 no CPT
CCc1nn2c(=O)cc(COC(=O)c3ccccc3NC(=O)COc3ccc(C)c(C)c3)nc2s1,·,·,·,·,5.2µM*,6.5µM*
OCC1(Cc2ccccc2)CCCN(Cc2ccc(-c3ccco3)cc2)C1 (stereo not drawn),i,?,?,i,?,23µM*
O=Cc1ccc(C(=O)OCC(=O)NC(=O)Nc2ccccc2F)cc1,i,-2%,-1%,i,5%,-11%
COc1ccc(-c2ccc(CN3C(CC(C)C)C(=O)N(Cc4cn(CCC5OCCCO5)nn4)CCS3(=O)=O)cc2)cc1OC (stereo not drawn),?,-7%,-14%,i,13µM*,?
CSc1ccccc1NC(=O)CN(c1ccccc1Br)S(C)(=O)=O,i,10%,8%,15µM*,-25%,?
COc1ccccc1Cc1c(-c2ccc(F)cc2)nc2ccc(Cl)cn12,i,-1%,1%,i,?,?
COc1cc(-c2cnc3c(NC=O)cc(-c4cccnc4)cn23)cc(OC)c1OC,10µM*,?,?,13µM*,2.9µM*,2.9µM*
Cc1ccc2[nH]cc(C(=O)CN3CCN(c4ccccc4F)CC3)c2c1,i,11%,-5%,10µM*,?,-17%
COc1cc(/C=C(\C#N)c2nc3ccccc3[nH]2)cc(OC)c1O,i,-4%,-3%,?,16µM*,13µM*
COc1cc2ccccc2cc1C(=O)N1CCCC1,i,20%,0%,i,-1%,0%
Oc1ccccc1Nc1nc(-c2ccccc2)c2cc(Cl)ccc2n1,i,·,·,i,?,?
Cc1ccc(CNC(=O)C2CCN(c3nc(C)cc(C)n3)CC2)cc1,i,24%,?,i,-8%,-24%
CCCn1c2ccccc2c2cnn(CC(=O)NCCCN(Cc3ccccc3)C(C)C)c(=O)c21,i,·,·,i,?,21µM*
CC12CCC(C(=O)Nc3ncc([N+](=O)[O-])s3)(OC1=O)C2(C)C (stereo not drawn),i,-11%,-9%,i,-29%,-27%
O=C(CCSc1nc(-c2ccco2)cc(C(F)(F)F)n1)N1CCN(c2ccccc2)CC1,i,-19%,-10%,?,?,21µM*
CNC(=O)c1[nH]cnc1C(=O)Nc1ccccn1,i,1%,-15%,i,22%,3%
